From publication PMC11006913 come the findings set out here.

Where a chain is given by its changes, count along the chain named.

Test in all cases: PBM; 200 nM protein, PBS
Common to all, as to settings: dsDNA, one strand shown

Assay [1] concerns the target CRX (Homo sapiens, UniProt O43186 26-111).
The target of assay [2] is T1, VENTX (Homo sapiens, UniProt O95231 78-163, R121Q).
T1 sequence: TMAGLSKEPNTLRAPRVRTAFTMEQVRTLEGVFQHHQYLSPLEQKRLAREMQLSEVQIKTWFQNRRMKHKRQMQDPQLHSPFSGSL

Assay [3] addresses T2, SIX6 (Homo sapiens, UniProt O95475 114-200, L167I).
T2 sequence: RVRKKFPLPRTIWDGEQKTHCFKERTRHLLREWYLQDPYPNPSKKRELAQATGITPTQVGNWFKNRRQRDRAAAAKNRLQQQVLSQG

Assay [4] addresses T3, VENTX (Homo sapiens, UniProt O95231 78-163).
T3 sequence: T1 sequence with Q44R

Assay [5] concerns the target T4, SIX6 (Homo sapiens, UniProt O95475 114-200, L143V).
T4 sequence: T2 sequence with L30V, I54L

In assay [6] the target is HOXC10 (Homo sapiens, UniProt Q9NYD6 254-340).
HOXC10 (Homo sapiens, UniProt Q9NYD6 254-340), sequence (Q9NYD6 254-340): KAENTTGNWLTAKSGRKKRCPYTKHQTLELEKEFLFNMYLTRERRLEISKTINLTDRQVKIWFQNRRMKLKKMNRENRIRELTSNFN
Assay [7] concerns the target T5, SIX6 (Homo sapiens, UniProt O95475 114-200, H141N).
T5 sequence: T2 sequence with H28N, I54L

Assay [8] concerns the target T6, SIX6 (Homo sapiens, UniProt O95475 114-200, T165P).
T6 sequence: T2 sequence with T52P, I54L

Assay [9] concerns the target T7, VENTX (Homo sapiens, UniProt O95231 78-163, Y115F).
T7 sequence: T1 sequence with Y38F, Q44R

Assay [10] has as its target T8, SIX6 (Homo sapiens, UniProt O95475 114-200, L167M).
T8 sequence: T2 sequence with I54M

For assay [11], the target named is T9, SIX6 (Homo sapiens, UniProt O95475 114-200, L143M).
T9 sequence: T2 sequence with L30M, I54L

Assay [12] addresses T10, SIX6 (Homo sapiens, UniProt O95475 114-200, L143I).
T10 sequence: T2 sequence with L30I, I54L

For assay [13], the target named is T11, SIX6 (Homo sapiens, UniProt O95475 114-200, T165G).
T11 sequence: T2 sequence with T52G, I54L

Assay [14] addresses T12, SIX6 (Homo sapiens, UniProt O95475 114-200, T139Q).
T12 sequence: T2 sequence with T26Q, I54L

In assay [15] the target is CRX (Homo sapiens, UniProt O43186 26-111, E42D).
CRX (Homo sapiens, UniProt O43186 26-111, E42D), sequence (O43186 26-111 E42D): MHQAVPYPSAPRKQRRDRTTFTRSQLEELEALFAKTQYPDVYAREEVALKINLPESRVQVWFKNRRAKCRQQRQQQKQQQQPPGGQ
For assay [16], the target named is MSX2 (Homo sapiens, UniProt P35548 130-214, R199I).
MSX2 (Homo sapiens, UniProt P35548 130-214, R199I), sequence (P35548 130-214 R199I): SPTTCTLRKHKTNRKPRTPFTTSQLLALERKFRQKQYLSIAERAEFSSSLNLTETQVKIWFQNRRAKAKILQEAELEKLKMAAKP
Assay [17] deals with T13, SIX6 (Homo sapiens, UniProt O95475 114-200, T165A).
T13 sequence: T2 sequence with T52A, I54L

Assay [18] addresses HOXC10 (Homo sapiens, UniProt Q9NYD6 254-340, K271E).
The target in assay [19] is MSX2 (Homo sapiens, UniProt P35548 130-214).
MSX2 (Homo sapiens, UniProt P35548 130-214), sequence (P35548 130-214): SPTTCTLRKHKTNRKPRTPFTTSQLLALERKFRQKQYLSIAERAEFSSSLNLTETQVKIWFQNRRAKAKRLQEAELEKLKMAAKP
Assay [20] has as its target T14, SIX6 (Homo sapiens, UniProt O95475 114-200, L167V).
T14 sequence: T2 sequence with I54V

The target in assay [21] is T15, SIX6 (Homo sapiens, UniProt O95475 114-200).
T15 sequence: T2 sequence with I54L

For assay [22], the target named is T16, SIX6 (Homo sapiens, UniProt O95475 114-200, T165I).
T16 sequence: T2 sequence with T52I, I54L

Assay [23] deals with MSX2 (Homo sapiens, UniProt P35548 130-214, F161Y).
MSX2 (Homo sapiens, UniProt P35548 130-214, F161Y), sequence (P35548 130-214 F161Y): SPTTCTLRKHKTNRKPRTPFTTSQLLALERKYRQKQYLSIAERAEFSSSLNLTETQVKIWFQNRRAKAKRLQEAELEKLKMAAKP
The target in assay [24] is CRX (Homo sapiens, UniProt O43186 26-111, R41L).
CRX (Homo sapiens, UniProt O43186 26-111, R41L), sequence (O43186 26-111 R41L): as the sequence (O43186 26-111 E42D) above, with R16L, D17E counted along it
Assay [25] deals with HOXB9 (Homo sapiens, UniProt P17482 171-250, T197M).
HOXB9 (Homo sapiens, UniProt P17482 171-250, T197M), sequence (P17482 171-250 T197M): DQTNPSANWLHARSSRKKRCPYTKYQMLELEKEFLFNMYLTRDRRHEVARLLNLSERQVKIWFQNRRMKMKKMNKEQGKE
Assay [26] addresses ALX4 (Homo sapiens, UniProt Q9H161 200-286).
Assay [27] concerns the target ALX4 (Homo sapiens, UniProt Q9H161 200-286, Q225E).
In assay [28] the target is HOXA2 (Homo sapiens, UniProt O43364 129-215, R185T).
HOXA2 (Homo sapiens, UniProt O43364 129-215, R185T), sequence (O43364 129-215 R185T): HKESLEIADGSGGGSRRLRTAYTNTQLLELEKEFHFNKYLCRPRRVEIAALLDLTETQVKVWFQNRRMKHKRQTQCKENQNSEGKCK
Assay [29] addresses HOXB9 (Homo sapiens, UniProt P17482 171-250).
The target in assay [30] is HOXA2 (Homo sapiens, UniProt O43364 129-215, R185K).
HOXA2 (Homo sapiens, UniProt O43364 129-215, R185K), sequence (O43364 129-215 R185K): as the sequence (O43364 129-215 R185T) above, with T57K counted along it
The target in assay [31] is HOXB9 (Homo sapiens, UniProt P17482 171-250, R186Q).
HOXB9 (Homo sapiens, UniProt P17482 171-250, R186Q), sequence (P17482 171-250 R186Q): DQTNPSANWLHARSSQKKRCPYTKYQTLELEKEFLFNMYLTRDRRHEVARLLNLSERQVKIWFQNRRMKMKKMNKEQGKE
Assay [32] has as its target HOXA2 (Homo sapiens, UniProt O43364 129-215, Y150S).
The target of assay [33] is HOXA2 (Homo sapiens, UniProt O43364 129-215).
HOXA2 (Homo sapiens, UniProt O43364 129-215), sequence (O43364 129-215): as the sequence (O43364 129-215 R185T) above, with T57R counted along it

CRX (Homo sapiens, UniProt O43186 26-111), sequence (O43186 26-111): as the sequence (O43186 26-111 E42D) above, with D17E counted along it
ALX4 (Homo sapiens, UniProt Q9H161 200-286), sequence (Q9H161 200-286): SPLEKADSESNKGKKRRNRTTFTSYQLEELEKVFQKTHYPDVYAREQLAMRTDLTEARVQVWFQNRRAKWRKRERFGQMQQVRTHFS
HOXA2 (Homo sapiens, UniProt O43364 129-215, Y150S), sequence (O43364 129-215 Y150S): as the sequence (O43364 129-215 R185T) above, with Y22S, T57R counted along it
HOXC10 (Homo sapiens, UniProt Q9NYD6 254-340, K271E), sequence (Q9NYD6 254-340 K271E): as the sequence (Q9NYD6 254-340) above, with K18E counted along it
HOXB9 (Homo sapiens, UniProt P17482 171-250), sequence (P17482 171-250): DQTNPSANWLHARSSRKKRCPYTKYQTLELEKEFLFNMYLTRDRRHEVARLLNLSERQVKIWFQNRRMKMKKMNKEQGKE
ALX4 (Homo sapiens, UniProt Q9H161 200-286, Q225E), sequence (Q9H161 200-286 Q225E): as the sequence (Q9H161 200-286) above, with Q26E counted along it

Consider CTGCTGGC, for which the binding signal was 8.31 upbm affinity estimate (log intensity, higher = more binding, comparable within an allelic series) with CRX [1]; 7.75 upbm affinity estimate (log intensity, higher = more binding, comparable within an allelic series) with VENTX [2]; 8.86 upbm affinity estimate (log intensity, higher = more binding, comparable within an allelic series) in the assay with SIX6 [3]; 7.86 upbm affinity estimate (log intensity, higher = more binding, comparable within an allelic series) with VENTX [4]; 8.74 upbm affinity estimate (log intensity, higher = more binding, comparable within an allelic series) with SIX6 [5]; 9.92 upbm affinity estimate (log intensity, higher = more binding, comparable within an allelic series) with HOXC10 [6]. Besides, the binding signal with SIX6 [7] was 8.87 upbm affinity estimate (log intensity, higher = more binding, comparable within an allelic series); in the assay with SIX6 [8], 8.81 upbm affinity estimate (log intensity, higher = more binding, comparable within an allelic series); in the assay with VENTX [9], 7.71 upbm affinity estimate (log intensity, higher = more binding, comparable within an allelic series); with SIX6 [10], 8.92 upbm affinity estimate (log intensity, higher = more binding, comparable within an allelic series); in the assay with SIX6 [11], 8.85 upbm affinity estimate (log intensity, higher = more binding, comparable within an allelic series); with SIX6 [12], 8.83 upbm affinity estimate (log intensity, higher = more binding, comparable within an allelic series). The binding signal in the assay with SIX6 [13] is 8.91 upbm affinity estimate (log intensity, higher = more binding, comparable within an allelic series); with SIX6 [14], 8.84 upbm affinity estimate (log intensity, higher = more binding, comparable within an allelic series); with CRX [15], 8.3 upbm affinity estimate (log intensity, higher = more binding, comparable within an allelic series); in the assay with MSX2 [16], 9.25 upbm affinity estimate (log intensity, higher = more binding, comparable within an allelic series); with SIX6 [17] it was 8.81 upbm affinity estimate (log intensity, higher = more binding, comparable within an allelic series); with HOXC10 [18], 9.97 upbm affinity estimate (log intensity, higher = more binding, comparable within an allelic series). In addition, the binding signal with MSX2 [19] is 9.22 upbm affinity estimate (log intensity, higher = more binding, comparable within an allelic series); with SIX6 [20] it was 8.93 upbm affinity estimate (log intensity, higher = more binding, comparable within an allelic series); with SIX6 [21] it was 8.83 upbm affinity estimate (log intensity, higher = more binding, comparable within an allelic series); with SIX6 [22] it was 8.82 upbm affinity estimate (log intensity, higher = more binding, comparable within an allelic series); with MSX2 [23], 9.31 upbm affinity estimate (log intensity, higher = more binding, comparable within an allelic series); with CRX [24], 8.2 upbm affinity estimate (log intensity, higher = more binding, comparable within an allelic series).

With ACGCAACG, the binding signal with CRX [1] is 8.38 upbm affinity estimate (log intensity, higher = more binding, comparable within an allelic series); with SIX6 [3], 9.07 upbm affinity estimate (log intensity, higher = more binding, comparable within an allelic series); with SIX6 [5], 9.09 upbm affinity estimate (log intensity, higher = more binding, comparable within an allelic series); with SIX6 [7], 9.09 upbm affinity estimate (log intensity, higher = more binding, comparable within an allelic series); with SIX6 [8], 9.22 upbm affinity estimate (log intensity, higher = more binding, comparable within an allelic series); in the assay with SIX6 [10], 9.12 upbm affinity estimate (log intensity, higher = more binding, comparable within an allelic series). The binding signal with SIX6 [11] is 9.21 upbm affinity estimate (log intensity, higher = more binding, comparable within an allelic series); with SIX6 [12] it was 9.08 upbm affinity estimate (log intensity, higher = more binding, comparable within an allelic series); in the assay with SIX6 [13], 9.2 upbm affinity estimate (log intensity, higher = more binding, comparable within an allelic series); with SIX6 [14], 9.17 upbm affinity estimate (log intensity, higher = more binding, comparable within an allelic series); with CRX [15] it was 8.41 upbm affinity estimate (log intensity, higher = more binding, comparable within an allelic series); with SIX6 [17], 9.14 upbm affinity estimate (log intensity, higher = more binding, comparable within an allelic series). Moreover, the binding signal with SIX6 [20] is 9.19 upbm affinity estimate (log intensity, higher = more binding, comparable within an allelic series); in the assay with SIX6 [21], 9.12 upbm affinity estimate (log intensity, higher = more binding, comparable within an allelic series); in the assay with SIX6 [22] it was 9.12 upbm affinity estimate (log intensity, higher = more binding, comparable within an allelic series); with CRX [24], 8.43 upbm affinity estimate (log intensity, higher = more binding, comparable within an allelic series).

For the sequence CCGTCGCC, the binding signal with CRX [1] is 8.18 upbm affinity estimate (log intensity, higher = more binding, comparable within an allelic series); in the assay with SIX6 [3], 8.85 upbm affinity estimate (log intensity, higher = more binding, comparable within an allelic series); in the assay with SIX6 [5], 8.91 upbm affinity estimate (log intensity, higher = more binding, comparable within an allelic series); in the assay with SIX6 [7] it was 8.81 upbm affinity estimate (log intensity, higher = more binding, comparable within an allelic series); with SIX6 [8] it was 9.06 upbm affinity estimate (log intensity, higher = more binding, comparable within an allelic series); in the assay with SIX6 [10], 8.97 upbm affinity estimate (log intensity, higher = more binding, comparable within an allelic series). The binding signal with SIX6 [11] is 8.82 upbm affinity estimate (log intensity, higher = more binding, comparable within an allelic series); in the assay with SIX6 [12] it was 8.94 upbm affinity estimate (log intensity, higher = more binding, comparable within an allelic series); with SIX6 [13], 8.89 upbm affinity estimate (log intensity, higher = more binding, comparable within an allelic series); in the assay with SIX6 [14], 9.02 upbm affinity estimate (log intensity, higher = more binding, comparable within an allelic series); with CRX [15], 8.26 upbm affinity estimate (log intensity, higher = more binding, comparable within an allelic series); with SIX6 [17] it was 8.74 upbm affinity estimate (log intensity, higher = more binding, comparable within an allelic series). In addition, the binding signal was 8.83 upbm affinity estimate (log intensity, higher = more binding, comparable within an allelic series) in the assay with SIX6 [20]; 8.87 upbm affinity estimate (log intensity, higher = more binding, comparable within an allelic series) in the assay with SIX6 [21]; 8.79 upbm affinity estimate (log intensity, higher = more binding, comparable within an allelic series) with SIX6 [22]; 8.24 upbm affinity estimate (log intensity, higher = more binding, comparable within an allelic series) with CRX [24].

In the case of GAGGTACC, the binding signal with CRX [1] is 8.08 upbm affinity estimate (log intensity, higher = more binding, comparable within an allelic series); in the assay with VENTX [2] it was 8.02 upbm affinity estimate (log intensity, higher = more binding, comparable within an allelic series); with VENTX [4], 8.04 upbm affinity estimate (log intensity, higher = more binding, comparable within an allelic series); with VENTX [9], 8.14 upbm affinity estimate (log intensity, higher = more binding, comparable within an allelic series); with CRX [15], 8.18 upbm affinity estimate (log intensity, higher = more binding, comparable within an allelic series); with CRX [24] it was 8.17 upbm affinity estimate (log intensity, higher = more binding, comparable within an allelic series).

For the sequence GGGGCCCC, the binding signal with CRX [1] is 8.9 upbm affinity estimate (log intensity, higher = more binding, comparable within an allelic series); in the assay with HOXB9 [25], 8.67 upbm affinity estimate (log intensity, higher = more binding, comparable within an allelic series); with SIX6 [3], 9.09 upbm affinity estimate (log intensity, higher = more binding, comparable within an allelic series); with SIX6 [5], 8.85 upbm affinity estimate (log intensity, higher = more binding, comparable within an allelic series); with ALX4 [26], 8.29 upbm affinity estimate (log intensity, higher = more binding, comparable within an allelic series); with SIX6 [7] it was 9 upbm affinity estimate (log intensity, higher = more binding, comparable within an allelic series). Besides, the binding signal was 8.87 upbm affinity estimate (log intensity, higher = more binding, comparable within an allelic series) with SIX6 [8]; 8.88 upbm affinity estimate (log intensity, higher = more binding, comparable within an allelic series) in the assay with SIX6 [10]; 8.91 upbm affinity estimate (log intensity, higher = more binding, comparable within an allelic series) with SIX6 [11]; 8.93 upbm affinity estimate (log intensity, higher = more binding, comparable within an allelic series) with SIX6 [12]; 8.44 upbm affinity estimate (log intensity, higher = more binding, comparable within an allelic series) in the assay with ALX4 [27]; 8.95 upbm affinity estimate (log intensity, higher = more binding, comparable within an allelic series) with SIX6 [13]. In addition, the binding signal with HOXA2 [28] was 7.49 upbm affinity estimate (log intensity, higher = more binding, comparable within an allelic series); with HOXB9 [29], 8.5 upbm affinity estimate (log intensity, higher = more binding, comparable within an allelic series); with SIX6 [14], 9.06 upbm affinity estimate (log intensity, higher = more binding, comparable within an allelic series); with CRX [15], 8.69 upbm affinity estimate (log intensity, higher = more binding, comparable within an allelic series); with SIX6 [17], 9.03 upbm affinity estimate (log intensity, higher = more binding, comparable within an allelic series); with HOXA2 [30], 10.2 upbm affinity estimate (log intensity, higher = more binding, comparable within an allelic series). For the same sequence, the binding signal in the assay with SIX6 [20] is 8.99 upbm affinity estimate (log intensity, higher = more binding, comparable within an allelic series); in the assay with SIX6 [21] it was 8.93 upbm affinity estimate (log intensity, higher = more binding, comparable within an allelic series); in the assay with SIX6 [22], 8.97 upbm affinity estimate (log intensity, higher = more binding, comparable within an allelic series); with HOXB9 [31], 8.63 upbm affinity estimate (log intensity, higher = more binding, comparable within an allelic series); with HOXA2 [32], 10.5 upbm affinity estimate (log intensity, higher = more binding, comparable within an allelic series); in the assay with CRX [24], 8.38 upbm affinity estimate (log intensity, higher = more binding, comparable within an allelic series). Moreover, the binding signal in the assay with HOXA2 [33] was 7.38 upbm affinity estimate (log intensity, higher = more binding, comparable within an allelic series).
